Measurements from PubChem BioAssay AID1159580 (chemical genetic matrix, 2015).
Values joined by “and” are separate entries in the source; they are usually repeats but may differ in a detail not shown here. Identical values can stand only once. Among all 5,500 compounds or so, about 2,000 (36%) were called active. Inconclusive results (about 18%) are left out. Cut-off read from the data, not from the text of the source: active = normalized growth mostly below about 0.91 (no sharp cut-off); inconclusive = no clear call, values can overlap the other calls; inactive = mostly above about 0.92. Some of the results follow.

Test: chemical genetic growth profiling, strain panel (AID 1159580);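 note: tested at 20 µM; growth read once vehicle control cultures reached saturation at 30 °C; 1 = growth at the plate median or of vehicle wells; lower values mean less growth of the strain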
Settings: growth OD

Measured: normalized growth

CCN(CC)CCNC(=O)c1cc(Cl)c(N)cc1OC
inactive: S. cerevisiae deletion strains, locus YJR075W, strain HOC1, stronger effect = lower value 0.998 | S. cerevisiae deletion strains, locus YKL009W, strain mrt4, stronger effect = lower value 1.01 | S. cerevisiae deletion strains, locus YKL068W, stronger effect = lower value 1.01 | S. cerevisiae deletion strains, locus YKL085W, strain MDH1 (second series), stronger effect = lower value 1 | S. cerevisiae deletion strains, locus YKL085W, strain MDH1, stronger effect = lower value 1 | S. cerevisiae deletion strains, locus YKL160W, strain elf1, stronger effect = lower value 0.97 | S. cerevisiae deletion strains, locus YKL190W, strain CNB1, stronger effect = lower value 1.02 | S. cerevisiae deletion strains, locus YKR001C, strain vps1, stronger effect = lower value 1 | S. cerevisiae deletion strains, locus YKR026C, strain gcn3, stronger effect = lower value 0.996 | S. cerevisiae deletion strains, locus YKR091W, strain srl3, stronger effect = lower value 0.972 | S. cerevisiae deletion strains, locus YLL001W, strain dnm1, stronger effect = lower value 0.921 | S. cerevisiae deletion strains, locus YLL026W, stronger effect = lower value 0.977 | S. cerevisiae deletion strains, locus YLL041C, strain sdh2, stronger effect = lower value 0.991 | S. cerevisiae deletion strains, locus YLR027C, strain aat2, stronger effect = lower value 0.983 | S. cerevisiae deletion strains, locus YLR039C, strain RIC1, stronger effect = lower value 0.996 | S. cerevisiae deletion strains, locus YLR058C, strain SHM2, stronger effect = lower value 1.01 | S. cerevisiae deletion strains, locus YLR102C, strain apc9, stronger effect = lower value 0.992 | S. cerevisiae deletion strains, locus YLR113W, strain HOG1, stronger effect = lower value 1.06 | S. cerevisiae deletion strains, locus YLR221C, strain rsa3, stronger effect = lower value 0.961 | S. cerevisiae deletion strains, locus YLR258W, strain gsy2, stronger effect = lower value 0.997 | S. cerevisiae deletion strains, locus YLR262C, strain YPT6 (second series), stronger effect = lower value 0.977 | S. cerevisiae deletion strains, locus YLR262C, strain YPT6, stronger effect = lower value 1.05 | S. cerevisiae deletion strains, locus YLR268W, strain sec22, stronger effect = lower value 0.963 | S. cerevisiae deletion strains, locus YLR320W, strain mms22, stronger effect = lower value 0.962 | S. cerevisiae deletion strains, locus YLR330W, strain CHS5, stronger effect = lower value 1 | S. cerevisiae deletion strains, locus YLR342W, strain FKS1 (second series), stronger effect = lower value 0.995 | S. cerevisiae deletion strains, locus YLR342W, strain FKS1, stronger effect = lower value 0.983 | S. cerevisiae deletion strains, locus YLR357W, strain rsc2, stronger effect = lower value 0.965 | S. cerevisiae deletion strains, locus YLR370C, strain arc18, stronger effect = lower value 0.973 | S. cerevisiae deletion strains, locus YLR371W, strain rom2, stronger effect = lower value 0.995 | S. cerevisiae deletion strains, locus YLR384C, strain iki3, stronger effect = lower value 0.976 | S. cerevisiae deletion strains, locus YLR418C, strain cdc73, stronger effect = lower value 0.976 | S. cerevisiae deletion strains, locus YML016C, strain PPZ1, stronger effect = lower value 1.01 | S. cerevisiae deletion strains, locus YML032C, strain rad52, stronger effect = lower value 0.987 | S. cerevisiae deletion strains, locus YML120C, strain ndi1, stronger effect = lower value 0.945 | S. cerevisiae deletion strains, locus YML124C, strain tub3, stronger effect = lower value 1 | S. cerevisiae deletion strains, locus YMR058W, strain fet3, stronger effect = lower value 0.983 | S. cerevisiae deletion strains, locus YMR078C, strain ctf18, stronger effect = lower value 0.994 | S. cerevisiae deletion strains, locus YMR125W, strain sto1, stronger effect = lower value 0.951 | S. cerevisiae deletion strains, locus YMR129W, stronger effect = lower value 0.995 | S. cerevisiae deletion strains, locus YMR205C, strain PFK2, stronger effect = lower value 0.954 | S. cerevisiae deletion strains, locus YMR223W, strain ubp8, stronger effect = lower value 0.997 | S. cerevisiae deletion strains, locus YMR231W, strain pep5, stronger effect = lower value 0.992 | S. cerevisiae deletion strains, locus YMR263W, strain SAP30, stronger effect = lower value 1.01 and 1 | S. cerevisiae deletion strains, locus YMR307W, strain GAS1, stronger effect = lower value 1.01 | S. cerevisiae deletion strains, locus YNL067W, strain RPL9B, stronger effect = lower value 1 | S. cerevisiae deletion strains, locus YNL071W, strain lat1, stronger effect = lower value 0.984 | S. cerevisiae deletion strains, locus YNL128W, strain TEP1, stronger effect = lower value 1.03 | S. cerevisiae deletion strains, locus YNL153C, strain GIM3, stronger effect = lower value 0.996 and 0.998 | S. cerevisiae deletion strains, locus YNL175C, strain NOP13, stronger effect = lower value 1 | S. cerevisiae deletion strains, locus YNL183C, strain NPR1, stronger effect = lower value 0.991 | S. cerevisiae deletion strains, locus YNL197C, strain WHI3, stronger effect = lower value 1.02 | S. cerevisiae deletion strains, locus YNL209W, strain ssb2, stronger effect = lower value 0.974 | S. cerevisiae deletion strains, locus YNL224C, strain SQS1, stronger effect = lower value 1.01 | S. cerevisiae deletion strains, locus YNL233W, strain BNI4, stronger effect = lower value 1 | S. cerevisiae deletion strains, locus YNL248C, strain rpa49, stronger effect = lower value 0.983 | S. cerevisiae deletion strains, locus YNL250W, strain rad50, stronger effect = lower value 0.992 | S. cerevisiae deletion strains, locus YNL271C, strain bni1, stronger effect = lower value 1 | S. cerevisiae deletion strains, locus YNL298W, strain CLA4, stronger effect = lower value 1 | S. cerevisiae deletion strains, locus YNL307C, strain MCK1, stronger effect = lower value 0.992 | S. cerevisiae deletion strains, locus YNL322C, strain KRE1 (second series), stronger effect = lower value 0.973 | S. cerevisiae deletion strains, locus YNL322C, strain KRE1, stronger effect = lower value 1.01 | S. cerevisiae deletion strains, locus YNR049C, strain mso1, stronger effect = lower value 0.962 | S. cerevisiae deletion strains, locus YNR052C, strain pop2, stronger effect = lower value 1.01 | S. cerevisiae deletion strains, locus YOL006C, strain TOP1, stronger effect = lower value 1.03 | S. cerevisiae deletion strains, locus YOL012C, strain htz1 1.1 | S. cerevisiae deletion strains, locus YOL147C, strain pex11, stronger effect = lower value 0.995 | S. cerevisiae deletion strains, locus YOR001W, strain rrp6, stronger effect = lower value 1 | S. cerevisiae deletion strains, locus YOR061W, strain CKA2, stronger effect = lower value 1 | S. cerevisiae deletion strains, locus YOR069W, strain VPS5, stronger effect = lower value 1.01 | S. cerevisiae deletion strains, locus YOR070C, strain gyp1, stronger effect = lower value 0.992 | S. cerevisiae deletion strains, locus YOR080W, strain dia2, stronger effect = lower value 0.987 | S. cerevisiae deletion strains, locus YOR083W, strain WHI5 (second series), stronger effect = lower value 0.999 | S. cerevisiae deletion strains, locus YOR083W, strain WHI5, stronger effect = lower value 0.964 | S. cerevisiae deletion strains, locus YOR106W, strain vam3, stronger effect = lower value 0.932 | S. cerevisiae deletion strains, locus YOR136W, strain idh2, stronger effect = lower value 0.994 | S. cerevisiae deletion strains, locus YOR144C, strain elg1, stronger effect = lower value 1 | S. cerevisiae deletion strains, locus YOR184W, strain ser1, stronger effect = lower value 0.986 | S. cerevisiae deletion strains, locus YOR231W, strain MKK1, stronger effect = lower value 1.05 | S. cerevisiae deletion strains, locus YOR265W, strain rbl2, stronger effect = lower value 0.993 | S. cerevisiae deletion strains, locus YOR270C, strain vph1, stronger effect = lower value 0.947 | S. cerevisiae deletion strains, locus YOR290C, strain snf2, stronger effect = lower value 0.909 | S. cerevisiae deletion strains, locus YOR316C, strain cot1, stronger effect = lower value 0.991 | S. cerevisiae deletion strains, locus YPL051W, strain arl3, stronger effect = lower value 0.998 | S. cerevisiae deletion strains, locus YPL055C, strain LGE1, stronger effect = lower value 1.02 and 1 | S. cerevisiae deletion strains, locus YPL078C, strain atp4, stronger effect = lower value 0.975 | S. cerevisiae deletion strains, locus YPL106C, strain sse1, stronger effect = lower value 0.971 | S. cerevisiae deletion strains, locus YPL240C, strain hsp82, stronger effect = lower value 0.98 | S. cerevisiae deletion strains, locus YPL241C, strain CIN2, stronger effect = lower value 1.01 | S. cerevisiae deletion strains, locus YPL256C, strain CLN2, stronger effect = lower value 1.13 | S. cerevisiae deletion strains, locus YPR119W, strain clb2, stronger effect = lower value 0.987 | S. cerevisiae deletion strains, locus YPR141C, strain kar3, stronger effect = lower value 0.993 | S. cerevisiae deletion strains, locus YPR163C, strain tif3, stronger effect = lower value 0.99 | S. cerevisiae deletion strains, locus YPR167C, strain met16, stronger effect = lower value 0.992 | S. cerevisiae deletion strains, strain wtn01, stronger effect = lower value 0.982 | S. cerevisiae strains, strain wild type, stronger effect = lower value 1.01
